Measured values: article PMC4336329 (PLoS ONE, 2015)
Hit rate of the full screen: of about 310,000 compounds, about 14,000 (4.5%) showed an effect of 50% or more. The effect is printed as a negative number. Shown is part of a subset that was picked to be rich in strong results.

Each molecule was assayed against human ether-à-go-go-related gene (hERG) potassium channel (human, UniProt Q12809) (assay: primary screen, population patch clamp on CHO cells stably expressing hERG; higher = less effect of the substance).
Chain of human ether-à-go-go-related gene (hERG) potassium channel (Q12809 whole entry, looked up): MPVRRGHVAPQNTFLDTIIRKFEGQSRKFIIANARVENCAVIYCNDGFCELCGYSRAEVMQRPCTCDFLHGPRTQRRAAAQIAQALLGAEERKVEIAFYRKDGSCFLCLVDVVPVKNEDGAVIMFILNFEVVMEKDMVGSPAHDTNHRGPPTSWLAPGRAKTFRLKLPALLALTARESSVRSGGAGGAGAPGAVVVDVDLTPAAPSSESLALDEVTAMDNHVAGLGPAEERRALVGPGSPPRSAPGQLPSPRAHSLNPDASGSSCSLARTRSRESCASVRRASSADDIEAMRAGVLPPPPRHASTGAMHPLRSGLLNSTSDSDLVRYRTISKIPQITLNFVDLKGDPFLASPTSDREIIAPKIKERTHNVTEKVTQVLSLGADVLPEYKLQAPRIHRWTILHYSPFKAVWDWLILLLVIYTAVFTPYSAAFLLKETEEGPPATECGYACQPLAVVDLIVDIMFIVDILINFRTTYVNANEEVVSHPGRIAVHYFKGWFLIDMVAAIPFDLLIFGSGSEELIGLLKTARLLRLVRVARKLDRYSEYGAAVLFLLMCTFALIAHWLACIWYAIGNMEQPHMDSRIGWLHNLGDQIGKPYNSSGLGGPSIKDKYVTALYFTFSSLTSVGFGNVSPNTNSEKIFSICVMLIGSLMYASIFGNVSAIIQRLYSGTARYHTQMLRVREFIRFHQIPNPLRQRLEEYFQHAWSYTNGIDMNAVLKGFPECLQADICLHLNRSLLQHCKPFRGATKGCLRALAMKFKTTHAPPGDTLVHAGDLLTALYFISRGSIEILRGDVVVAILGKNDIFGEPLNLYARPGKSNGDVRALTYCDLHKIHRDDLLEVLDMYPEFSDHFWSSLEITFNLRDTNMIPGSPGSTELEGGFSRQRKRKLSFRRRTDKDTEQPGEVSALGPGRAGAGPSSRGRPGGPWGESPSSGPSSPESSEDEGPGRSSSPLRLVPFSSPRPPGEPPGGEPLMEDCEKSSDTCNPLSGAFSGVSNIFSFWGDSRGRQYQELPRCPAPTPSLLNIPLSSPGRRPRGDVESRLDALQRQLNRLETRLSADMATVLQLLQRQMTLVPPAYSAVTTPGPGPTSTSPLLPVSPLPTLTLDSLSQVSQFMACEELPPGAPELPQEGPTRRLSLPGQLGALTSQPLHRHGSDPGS
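Also: peak tail current of the secondary pulse compared with the same well before compound.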

Structure (SMILES)	hERG current change (%, negative = inhibition) at 10uM
CC(C)=CCCC1=CCC2C(=O)NNC(=O)C2C1 (centres unmarked)	9.53%
Cc1cc(O)c2c(CN3CCN(Cc4ccccc4)CC3)cc(=O)oc2c1	-13.1%
CN=C1S/C(=C\c2ccc(Cl)cc2)C(=O)N1C	27%
COCCCNS(=O)(=O)c1ccc2c(c1)OCCO2	6.53%
O=[N+]([O-])c1cc(C(F)(F)F)ccc1NCCOc1ccccc1	-3.64%
COc1cccc(C(=O)Nc2cc(NC(=O)c3cccs3)ccc2C)c1OC	-14%
CCN(C(=O)Cn1nc(C)c([N+](=O)[O-])c1C)C1CCS(=O)(=O)C1 (centres unmarked)	24.1%
C=CCNC(=O)C1CC2Cn3c(nc4cc(Cl)c(Cl)cc43)C2N1C (centres unmarked)	-35.4%
Cc1ccc(C(=O)Nc2ccc(NC(=O)c3ccco3)c(C)c2)cc1	14.7%
N=c1c(C(=O)NC2CCCC2)cc2c(=O)n3ccccc3nc2n1C1CCCC1	-82.2%
CCCCNC(=O)CSc1nc2ccccc2n1S(=O)(=O)c1ccc(Br)cc1	-0.913%
C=CCc1cc(Cl)ccc1OCCOCCNC(C)(C)C.O=C(O)C(=O)O	-49.5%
O=C(CCCc1ccccc1)Nc1ccnn1C1CCN(Cc2ccc(CO)o2)CC1	-10.5%
Cc1ccc(Oc2ccccc2/C=C2\SC(=O)N(C)C2=O)cc1	4.1%
Cc1cccc(CCNCc2cc3cc(C)cc(C)c3[nH]c2=O)c1	-30.8%
O=C1c2ccccc2C(=O)c2c1cccc2N1CCN(C/C=C/c2ccccc2)CC1	-7.23%
Cc1ccc(C(=O)OCc2cn(-c3ccccc3)nn2)cc1	-7.92%
C=CCN(CC=C)C(=O)C1CC(=O)N(c2ccc(Br)cc2)C1 (centres unmarked)	-59.2%
COc1ccccc1C1CCN(c2ccc(CO)cc2[N+](=O)[O-])CC1	4.52%
COc1ccc(OC)c(S(=O)(=O)ON2C(=O)c3ccccc3C2=O)c1	6.82%
O=C(O)CCCCCn1c(SCC(=O)N2CCCC2)nc2ccsc2c1=O	16.9%
CCOc1ccc(CN2CCNC(=O)C2CC(=O)NC2CCOCC2)cc1 (centres unmarked)	-44.7%
COc1c(C)cccc1C(=O)Nc1cc(Cl)ccc1N1CCOCC1	7.1%
O=C(CCCn1c(=O)c2ccccc2n(Cc2ccccc2)c1=O)NCc1ccco1	-7.47%
CCc1ccc(-c2ccc(SCc3ccccn3)nn2)cc1	3.91%
O=C(COc1cccc2c1CCN(Cc1ccc(Br)cc1)C2=O)NCc1ccco1	-70.6%
OCCC1CN(Cc2cccc3nonc23)CCN1C1CCCCC1 (centres unmarked)	-5.74%

Structure (SMILES)	hERG current change (%, negative = inhibition) at 10uM
O=c1c2sccc2nc(SCc2ccc([N+](=O)[O-])cc2)n1Cc1ccccn1	-61.6%
CCC(CC)C(=O)Nc1cccc(/C(C)=N/NC(=O)c2ccccc2Cl)c1	6.73%
CN1CCN(C(=O)COc2ccc3ccccc3c2)CC1	-3.47%
O=C(NCc1cccc(C(F)(F)F)c1)C1CCCN(c2cnccn2)C1 (centres unmarked)	-61%
CCOC(=O)C(Cc1ccccc1)C(=O)Nc1cccc2ccccc12 (centres unmarked)	-11.8%
Cc1ccc(-n2c(O)c(C=NCc3ccccn3)c3ccccc3c2=O)cc1C	-11.5%
Cc1cccc(NC(=O)NNS(=O)(=O)c2ccc(F)cc2)c1	-1.81%
CCOc1ccc(/C=C/C(=O)CCC(=O)O)cc1	13.5%
COc1ccccc1CN1CCN(C(CC(C)C)c2nnnn2Cc2cccs2)CC1.Cl (centres unmarked)	-57.9%
COCCCn1c(C(=O)NC2CCCCC2C)cc2c(=O)n3cccc(C)c3nc21 (centres unmarked)	-12%
Cn1c(N2CCOCC2)c(/C=N/O)c2ccccc21	7.51%
Cc1ccc(S(=O)(=O)Nc2cc(C(=O)NCCN(C)C)ccc2N2CCCCC2)cc1	-36.8%
C=CCNC(=O)CC1C(=O)NCCN1Cc1ccc(-c2ccccc2)cc1 (centres unmarked)	-7.59%
O=c1[nH]c(=O)n(C2OC(CO)C(O)C2O)cc1Br (centres unmarked)	26.2%
COc1ccc(OC)c(NC(=O)CCN2CCN(Cc3ccccc3)CC2)c1.Cl	-32.9%
Cc1oc(-c2cccs2)nc1CN1CC[C@@](O)(c2ccccc2)[C@H]2CCCC[C@@H]21	11.8%
O=C(CN1CCN(c2ccccc2)CC1)N1CCc2[nH]c3ccccc3c2C1	-26.9%
O=C(Nc1ccc(-c2nc3ccc(NC(=O)c4cccs4)cc3[nH]2)cc1)c1cccs1	18.1%
Cc1ccc(CNC(=O)C2CC3Cn4c(nc5cc(C)c(C)cc54)C3N2C)o1 (centres unmarked)	-36.9%
CC(=O)N1CCN(C(=O)c2ccc(Cl)c(NC(=O)c3cccs3)c2)CC1	-15.3%
CNCCOc1ccccc1-c1ccccc1.O=C(O)C(=O)O	-5.68%
Cc1nc2ccccc2c(=O)n1/N=C/c1ccccc1	-0.523%
O=C(NCc1ccc2c(c1)OCO2)C1CC(=O)N(CCc2ccccc2)C1 (centres unmarked)	3.54%
O=C(NC1CCN(CC(=O)N(c2ccccc2)c2ccccc2)CC1)c1ccc([N+](=O)[O-])cc1	-78%
O=C(CSc1ccc2nnc(-c3cccnc3)n2n1)Nc1ccc(F)cc1	-31.5%
Cc1ncc(CN2CCCC(C(=O)Nc3ccc(-c4ccco4)cc3)C2)n1C (centres unmarked)	-59.6%
